Test [1] is described as follows: qHTS assay to identify small molecule agonists of H2AX - cell viability counter screen (AID 1224847; calls by dose curve; note: nearly all actives have a fitted effect of over 30% in size; note: potency is the fitted concentration of half-maximal effect). The method, boiled down: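 After overnight plating of 1000 CHO-K1 cells per well, a 15-concentration compound series was applied for 3 hr at 37C. Luminescence from CellTiter-Glo, read following 30 min at room temperature, reflected cell viability.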
In general terms: In qHTS, concentration-response curves come from the screen itself.

The nature of test [2]: qHTS RealTime-Glo MT Cell Viability Assay in HepG2 cells - 24 hour (AID 1224867). Note: nearly all actives have a fitted effect of over 50% in size. Note: potency is the fitted concentration of half-maximal effect. Summed up: (§1)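 Cells + NanoLuc/prosubstrate dispensed (600 cells/well) → 5 h at 37 C/5% CO2 → compounds in DMSO transferred → 40 h incubation at 37 C, luminescence read at 0, 8, 16, 24, 32, 40 h.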
A short description of test [3]: qHTS RealTime-Glo MT Cell Viability Assay in HEK293 cells - 32 hour (AID 1224868). Note: nearly all actives have a fitted effect of over 50% in size. Note: potency is the fitted concentration of half-maximal effect. The method, boiled down:
(§2)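 Tox21 10K qHTS, HEK293, 600 cells/well, RealTime-Glo reagent co-dispensed with cells; 5 h preincubation, compound by pintool, 37 C, luminescence at 0–40 h.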

Test [4] can be described thus: qHTS RealTime-Glo MT Cell Viability Assay in HepG2 cells - 40 hour (AID 1224870). Note: nearly all actives have a fitted effect of over 50% in size. Note: potency is the fitted concentration of half-maximal effect. The method, boiled down:
(§3)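 HepG2 cells mixed with RealTime-Glo MT reagents (NanoLuc plus cell-permeant prosubstrate) were seeded at 600 cells/well, incubated 5 h at 37 C/5% CO2, then pinned with compounds in DMSO; nonlytic luminescence tracked viability during 40 h treatment.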

Test [5] is described as follows: qHTS RealTime-Glo MT Cell Viability Assay in HEK293 cells - 16 hour (AID 1224872). Note: nearly all actives have a fitted effect of over 50% in size. Note: potency is the fitted concentration of half-maximal effect. Summed up:
as §2

Test [6] can be described thus: qHTS RealTime-Glo MT Cell Viability Assay in HepG2 cells - 8 hour (AID 1224873). Note: nearly all actives have a fitted effect of over 55% in size. Note: potency is the fitted concentration of half-maximal effect. The method, boiled down:
as §3

Test [7] can be described thus: qHTS RealTime-Glo MT Cell Viability Assay in HEK293 cells - 40 hour (AID 1224874). Note: nearly all actives have a fitted effect of over 50% in size. Note: potency is the fitted concentration of half-maximal effect. As to conditions: RealTime-Glo luminescence; max response: active compounds read low. The method, boiled down: (§4)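 600 cells/well were plated with the nonlytic NanoLuc/prosubstrate reagent, pre-incubated 5 h, then given 23 nL of compound in DMSO. Incubation at 37 C for 40 h, with luminescence from viable-cell-reduced substrate read repeatedly from 0 h.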

Test [8] is described as follows: A CellTox Green Cytotoxicity Assay to monitor cytotoxicity in HepG2 cells - 16 hour (AID 1224876). Note: nearly all actives have a fitted effect of over 45% in size. Note: potency is the fitted concentration of half-maximal effect. Summed up: (§5)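 HepG2 cells, 600/well, preincubated 5 h with CellTox Green dye, then exposed to Tox21 compounds in DMSO at 37 C for up to 40 h. Dead-cell DNA fluorescence read at the indicated time point.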
The nature of test [9]: qHTS RealTime-Glo MT Cell Viability Assay in HepG2 cells - 32 hour (AID 1224877). Note: nearly all actives have a fitted effect of over 55% in size. Note: potency is the fitted concentration of half-maximal effect. The method, boiled down: as §1
Test [10] in a line: A CellTox Green Cytotoxicity Assay to monitor cytotoxicity in HepG2 cells - 24 hour (AID 1224878). Note: nearly all actives have a fitted effect of over 45% in size. Note: potency is the fitted concentration of half-maximal effect. Summed up: as §5
Test [11] can be described thus: qHTS RealTime-Glo MT Cell Viability Assay in HEK293 cells - 0 hour (AID 1224880). Note: top concentration of the series differs between compounds; nearly all actives have a fitted effect of over 45% in size. Summed up:
as §4

A short description of test [12]: A CellTox Green Cytotoxicity Assay to monitor cytotoxicity in HepG2 cells - 0 hour (AID 1224882). Note: nearly all actives have a fitted effect of over 35% in size. The method, boiled down: as §5
Test [13] is described as follows: A CellTox Green Cytotoxicity Assay to monitor cytotoxicity in HEK293 cells - 0 hour (AID 1224869). Note: nearly all actives have a fitted effect of over 50% in size. Summed up:
(§6)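 HEK293 cells, 600/well, were preincubated 5 hours and then exposed to compounds at 37 C for up to 40 hours. A cell-impermeant cyanine dye staining dead-cell DNA was read by fluorescence at 0, 8, 16, 24, 32 and 40 h time points.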

Test [14] is described as follows: A CellTox Green Cytotoxicity Assay to monitor cytotoxicity in HEK293 cells - 24 hour (AID 1224875). Note: nearly all actives have a fitted effect of over 45% in size. Note: potency is the fitted concentration of half-maximal effect. Summed up:
as §6

A short description of test [15]: A CellTox Green Cytotoxicity Assay to monitor cytotoxicity in HepG2 cells - 40 hour (AID 1224879). Note: nearly all actives have a fitted effect of over 40% in size. Note: potency is the fitted concentration of half-maximal effect. The method, boiled down: as §5
The nature of test [16]: A CellTox Green Cytotoxicity Assay to monitor cytotoxicity in HEK293 cells - 32 hour (AID 1224881). Note: nearly all actives have a fitted effect of over 40% in size. Note: potency is the fitted concentration of half-maximal effect. The method, boiled down: as §6
Test [17] can be described thus: A CellTox Green Cytotoxicity Assay to monitor cytotoxicity in HEK293 cells - 40 hour (AID 1224871). Note: nearly all actives have a fitted effect of over 45% in size. Note: potency is the fitted concentration of half-maximal effect. Summed up:
as §6

“And” between values parts separate entries of the source, which are not always exact repeats. Identical values can stand only once. Unmarked numbers belong to inactive results. Results filed as inconclusive are left out. The source made the active and inactive calls. Unless noted, calls come from the whole dose curve; as a rule, active = well fitted curve in the direction sought with a large enough effect in the repeat runs; inconclusive = weak or mixed curves; inactive = no such curve, though single readings can be large; an effect the other way counts as inactive or inconclusive.
% is set by controls: 0 for no effect and ±100 for the full control effect.

For the molecule `O=[N+]([O-])c1ccc2ccc3cccc4ccc1c2c34`, the Potency result in [1], in test [2], in [3], in test [4], in test [5] and in test [6] was “inactive” in each case. Further, the Potency result in test [8], in [9], in test [10], in test [11] and in [12] was “inactive” throughout. The max response in test [7] is -23.8%.
Turning to `C[C@]12CC[C@H]3[C@@H](CCC4=CC(=O)CC[C@@]43C)[C@@H]1CC[C@@H]2O`, the Potency entry in test [1], in [2], in [13], in [4], in test [6] and in [14] was “inactive” throughout. Moreover, the Potency result in test [8], in test [9], in [10], in [11] and in [12] was “inactive” in each case. Besides, the Potency in [3] is 48.6 µM (active).
`CCOC(=O)C1(c2ccccc2)CCN(CCC(C#N)(c2ccccc2)c2ccccc2)CC1`: the Potency entry in test [1], in [2], in test [3], in [13], in test [4] and in [5] was “inactive” throughout. Also, the Potency result in [14], in [8], in test [9], in test [10], in [15] and in [11] was “inactive” each time. Moreover, the Potency entry in test [16] and in test [12] was “inactive” in each case.
As for `Nc1ccccc1C(=O)Oc1ccc2ccccc2c1`, the Potency in test [1] was 80 µM (active). Also, the Potency entry in [2], in test [3], in test [13], in test [4], in [17] and in [14] was “inactive” in each case. Also, the Potency result in test [8], in test [11], in test [16] and in test [12] was “inactive” in each case. For the same molecule, the max response in [7] is -20.2%.
With `[Cl][Sb]([Cl])[Cl]`, the Potency result in test [1], in [2], in [13], in [4], in [5] and in test [6] was “inactive” in each case. Moreover, the Potency entry in test [14], in test [8], in test [9], in test [10], in test [11] and in test [16] was “inactive” in each case. The Potency result in test [12] was “inactive”. For the same molecule, in test [17], the Potency was 24.5 µM (active).
Turning to `CC(=O)O[C@H]1CC[C@@]2(C)C(=CC[C@@H]3[C@@H]2CC[C@]2(C)C(=O)CC[C@@H]32)C1`, the Potency in test [1] was 101 µM (active); in test [3], 49 µM (active); in test [5], 49 µM (active); in test [7], 54.9 µM (active). For the same molecule, the Potency result in test [2], in [13], in test [4], in test [6], in [9] and in [10] was “inactive” throughout. Further, the Potency entry in [15] was “inactive”.
`ClC1=C(Cl)C2(Cl)C3C(Cl)C=CC3C1(Cl)C2(Cl)Cl` (stereo not given): the Potency was 113 µM (active) in test [1]; 49.2 µM (active) and 49 µM (active) in test [3]; 55.2 µM (active) and 49 µM (active) in [17]; 43.8 µM (active) and 43.6 µM (active) in test [5]; 49.2 µM (active) and 49 µM (active) in test [7]; 49.2 µM (active) and 49 µM (active) in test [14]. The Potency in test [16] is 55.2 µM (active) and 49 µM (active). Besides, the Potency result in [13], in test [4] and in test [11] was “inactive” each time.
In the case of `ClCc1ccccc1CCl`, the Potency entry in test [1], in [2], in [13], in test [4], in test [6] and in test [14] was “inactive” each time. For the same molecule, the Potency entry in test [8], in [9], in test [11] and in test [12] was “inactive” each time. Besides, the Potency in test [17] is 49 µM (active).
With `CC(=O)[O-].CC(=O)[O-].[Hg+2]`, the Potency was 6.35 µM (active) in test [1]; 2.19 µM (active) in test [2]; 2.45 µM (active) in [4]; 5.49 µM (active) in [17]; 2.45 µM (active) in test [6]; 1.55 µM (active) in test [7]. Further, the Potency in test [14] was 21.9 µM (active); in test [8], 2.75 µM (active); in [9], 2.19 µM (active); in [10], 2.19 µM (active); in [15] it was 1.55 µM (active); in test [16] it was 7.76 µM (active). Also, the Potency entry in [13] and in test [12] was “inactive” in each case.
For the molecule `CCOCn1c(-c2ccc(Cl)cc2)c(C#N)c(Br)c1C(F)(F)F`, the Potency in test [1] is 2.53 µM (active); in [3] it was 4.36 µM (active); in test [17], 24.5 µM (active); in test [5] it was 6.16 µM (active); in test [10] it was 17.4 µM (active); in test [15] it was 12.3 µM (active). In addition, the Potency entry in test [13], in test [14], in test [8], in test [11] and in test [12] was “inactive” throughout.
Consider `CCOC(=O)CC(=O)CCl`, for which the Potency result in test [1], in [2], in test [13], in [4], in [6] and in test [10] was “inactive” in each case. For the same molecule, the Potency result in [15], in [11] and in test [12] was “inactive” throughout. The Potency in [3] was 43.6 µM (active); in test [17] it was 54.9 µM (active); in test [5], 38.9 µM (active); in test [7], 43.6 µM (active).
As to `CCCCCCCCc1ccc(O)cc1`, the Potency is 25.5 µM (active) in [1]; 5.53 µM (active) in test [3]; 19.6 µM (active) in test [17]; 4.39 µM (active) in [5]; 17 µM (active) in test [7]; 17.5 µM (active) in test [14]. Also, the values for the Potency in [8], in [10] and in [15] were 38 µM (active), 19.6 µM (active) and 19.6 µM (active), respectively. Moreover, in test [12], the Potency result is “inactive”.
For `Nc1ccccc1C(=O)OC/C=C/c1ccccc1`, the Potency in test [1] is 101 µM (active); in test [3] it was 24.6 µM (active); in test [5] it was 24.6 µM (active); in [7], 24.6 µM (active). For the same molecule, the Potency entry in [2], in test [13], in [4], in test [17], in test [6] and in [14] was “inactive” in each case. In addition, the Potency entry in test [8], in [10], in test [15], in [11], in [16] and in test [12] was “inactive” throughout.
With `Clc1ccc(CSC(Cn2ccnc2)c2ccc(Cl)cc2Cl)cc1` (stereo not given), the Potency in [1] was 49.2 µM (active). In addition, the Potency entry in test [13], in test [17], in [14], in test [8], in [10] and in [15] was “inactive” in each case. The Potency result in test [11], in test [16] and in test [12] was “inactive” throughout.
